SMILES strings stand for the structures. The whole screen tested about 320,000 compounds, of which about 2,100 (0.66%) were called active. Inconclusive results (about 53%) are left out. Calls follow the shape of the dose curve; as a rule, active = well fitted inhibition curve with a large enough effect in the signal ratio, with a control signal flat (not every such curve was filed as active); inconclusive = small, poorly fitted or top-dose-only effect, or effect the other way, or a change in a side signal; inactive = flat fitted curve, though single readings scatter; the % refers to the signal ratio. This excerpt belongs to a sample that is enriched for actives.
Potency is read from the fitted curve at half-maximal effect.

A short description of this test: qHTS Assay for Lipid Storage Modulators in Drosophila S3 Cells.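 As to cell number change: cells counted by Cell Tracker Red CMTPX staining in the red channel.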 As to lipid storage change, negative = inhibition: % is scaled to controls: 0 for no effect and ±100 for the full control effect. As to conditions: BODIPY lipid droplet fluorescence, 18-24 h, cells fed with added oleic acid; cell number change: measured here: cell count max response; series mostly up to 46.1 µM; lipid storage change, negative = inhibition: at the top concentration. The method in brief: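 Laser-scanning cytometry quantifies lipid droplet accumulation (500–530 nm total intensity; droplet/cell object ratio) in oleic acid-fed (400 uM added) Drosophila S3 cells treated with a concentration series. 20 uM Triacsin C defined 100% inhibition.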
A general note: In qHTS, concentration-response curves come from the screen itself.
For `Cc1nc(SCC(=O)N(C)Cc2ccco2)c2c(C)c(C)sc2n1`, the “lipid storage change, negative = inhibition” value was 14.1% (inactive) and the cell number change was -25.2%.
Take `O=[N+]([O-])c1cccc(C(=S)N2CCCC2)c1`: the “lipid storage change, negative = inhibition” value was 9.9% (inactive) and the cell number change is 3.41%.
On to `CCOC(=O)C1CCCCN1Cc1cc(Cl)ccc1O` (stereo not given), for which the outcome was inactive and the cell number change was -14.7%.
`O=C(Nc1nnc(C2=COCCO2)o1)c1ccc(S(=O)(=O)N2CCOCC2)cc1`: the “lipid storage change, negative = inhibition” value was 4.23% (inactive) and the cell number change is 17.2%.
In the case of `O=C(CNC(=O)COc1ccccc1)NCc1ccccc1F`, the “lipid storage change, negative = inhibition” value is -0.841% (inactive) and the cell number change was 0.16%.
Turning to `COc1ccc(-n2c(=S)[nH]c3cc(C(=O)Nc4ccc(OC)c(OC)c4)ccc3c2=O)cc1`, the “lipid storage change, negative = inhibition” value was -2.43% (inactive) and the cell number change is 1.06%.
For the compound `Clc1ccc(CSc2ccc(-c3ccco3)nn2)cc1`, the “lipid storage change, negative = inhibition” value is 0.428% (inactive).
Turning to `O=C(OCCCc1cc2ccccc2c(=O)o1)c1ccc2c(c1)OCO2`, the “lipid storage change, negative = inhibition” value was 0.96% (inactive) and the cell number change was -12%.
Regarding `Cc1ccccc1C(=O)NNC(=O)c1ccoc1C`, the “lipid storage change, negative = inhibition” value is 13.5% (inactive) and the cell number change is 21.8%.
As for `COc1ccc(CNC(=O)OCCN2CCN(S(=O)(=O)c3ccc(C)cc3)CCC2=O)cc1`, the “lipid storage change, negative = inhibition” value is 1.09% (inactive) and the cell number change is 22.9%.
Take `CCOC(=O)CCn1cc(F)c(=O)n(Cc2ccccc2)c1=O`: the call was inactive and the cell number change stood at 12.1%.
With `O=C1CC(c2ccco2)CC(O)=C1C=Nc1cc(Cl)ccc1Cl` (stereo not given), the “lipid storage change, negative = inhibition” value is 3.89% (inactive) and the cell number change was 10.5%.
With `COc1ccc(C2CCCN2C(=O)Nc2ccc(Cl)cc2)cc1OC` (stereo not given), the “lipid storage change, negative = inhibition” value was -5.01% (inactive) and the cell number change is -6.06%.
On to `CCc1nnc(NC(=O)CSc2nnc(CSc3nc(C)cc(C)n3)o2)s1`, for which the “lipid storage change, negative = inhibition” value was 7.1% (inactive) and the cell number change came to 9.83%.
In the case of `Cc1cc(C)c(C#N)c(OCC(=O)Nc2ccccc2)n1`, the compound was called inactive and the cell number change was 11.6%.
Consider `CCOC(=O)c1sc(NC(=O)c2ccccc2OCC)nc1C`, for which the call was inactive and the cell number change is 6.73%.
For the compound `CCOCCCNc1nc2c(C)cccn2c(=O)c1/C=C1\SC(=S)N(C(C)CC)C1=O` (stereo not given), the Potency was 0.461 µM (active) and the cell number change came to 29.9%.
With `O=C(/C=C/c1ccccc1)Nn1c(-c2cccs2)nc2ccccc2c1=O`, the “lipid storage change, negative = inhibition” value was 17.1% (inactive) and the cell number change was 20.7%.
Take `COc1ccc(NC(=O)C2C(c3ccccc3)C2(Cl)Cl)cc1` (stereo not given): the “lipid storage change, negative = inhibition” value is -5.18% (inactive) and the cell number change is 19.2%.
In the case of `O=C(Nc1ccc(Cl)c([N+](=O)[O-])c1)c1ccc2c(c1)OCCO2`, the “lipid storage change, negative = inhibition” value was 2% (inactive) and the cell number change is 0.135%.
For `Cc1cc(O)c(C(C)C)cc1NC1=NS(=O)(=O)c2ccccc21`, the “lipid storage change, negative = inhibition” value is -22.4% (inactive) and the cell number change amounted to -1.35%.
Consider `COc1ccc(S(=O)(=O)N2CCN(CC(=O)c3[nH]c(C)c(C(C)=O)c3C)CC2)cc1OC`, for which the “lipid storage change, negative = inhibition” value was 8.72% (inactive) and the cell number change stood at 3.31%.
As for `CCCCc1nnc(NC(=O)C(C)Sc2nc(O)c(Cc3ccccc3)c(=O)[nH]2)s1` (stereo not given), the “lipid storage change, negative = inhibition” value was -12.5% (inactive) and the cell number change stood at -6.85%.
Take `CC(=O)c1c(C)n(CC(=O)NCc2ccc3c(c2)OCO3)c2ccccc12`: the call was inactive.
Regarding `Cc1cc(OCC(=O)Nc2ccccn2)c2c(C)c(C)c(=O)oc2c1`, the Potency was 7.31 µM (active) and the cell number change was -10.4%.
With `Cn1c(N)c(C(=O)COC(=O)CNS(=O)(=O)c2cccc(Cl)c2)c(=O)n(C)c1=O`, the call was inactive and the cell number change is -1.55%.
Regarding `COc1ccc(OC)c(NC(=O)CCCC(=O)NC2CCCCC2)c1`, the Potency was 7.31 µM (active) and the cell number change was found to be -7.97%.
In the case of `Cc1c(C(=O)N(Cc2ccc(Cl)cc2)C2CCS(=O)(=O)C2)oc2ccccc12` (stereo not given), the Potency was 9.2 µM (active) and the cell number change is -19.8%.
The like results for `CCCc1ccc(S(=O)(=O)N(C)S(=O)(=O)c2ccc(F)cc2)cc1` were, in that order, 0.82 µM (active) and 17.6%.
Regarding `CCCC(O)(CCC)C(=O)NN(C(=O)CCl)c1cccc(C)c1`, the Potency was 20.6 µM (active) and the cell number change came out at -4.84%.
As to `O=C(NC(Cc1ccccc1)C(=O)O)/C(=C/c1cccc(Br)c1)NC(=O)c1ccco1` (stereo not given), the Potency is 1.84 µM (active).
For the compound `CNC(=O)N(C1=NCCCCC1)c1ccc(Br)cc1`, the “lipid storage change, negative = inhibition” value was -2.09% (inactive) and the cell number change was -6.67%.
Consider `CCC(=O)Nc1ccc2c(c1)ncn2-c1ccc(C)cc1`, for which the call was inactive and the cell number change worked out at 19.8%.
For the compound `NC(=O)c1ccc(Oc2ccc3c(c2)CCC3)c([N+](=O)[O-])c1`, the Potency is 2.91 µM (active) and the cell number change was -16.2%.
Regarding `COc1ccccc1N1CCN(C(=O)c2sc3nc4n(c(=O)c3c2C)CCC4)CC1`, the “lipid storage change, negative = inhibition” value is -15.3% (inactive) and the cell number change was determined as -21.5%.
In the case of `Cc1ccc(S(=O)(=O)N2CCOC2CNC(=O)C(=O)NCCc2c[nH]c3ccccc23)cc1` (stereo not given), the cell number change came to 24.7% and the lipid storage change, negative = inhibition was 6.05% [at 9.22 µM] (inactive).
For the compound `COc1ccc(C(=O)NCC2(c3ccccc3)CCOCC2)cc1`, the “lipid storage change, negative = inhibition” value is 3.47% (inactive) and the cell number change is 16.9%.
With `O=C(CCN1C(=O)/C(=C\c2cccs2)SC1=S)Nc1nccs1`, the call was inactive and the cell number change was found to be -0.135%.
Regarding `CCOc1ccccc1-n1c(SCC(=O)N2CCOCC2)nnc1-c1ccccn1`, the “lipid storage change, negative = inhibition” value is 3.34% (inactive) and the cell number change worked out at 1.75%.
For the compound `O=C(NCc1ccncc1)c1ccc(Cl)c(S(=O)(=O)N2CCOCC2)c1`, the “lipid storage change, negative = inhibition” value was 9.55% (inactive) and the cell number change was determined as 18.6%.
The like results for `Cc1ccc(S(N)(=O)=O)c(C)c1-n1cnnn1` were, in that order, 3.06% (inactive) and 3.24%.
Turning to `COc1c(Br)cc(Br)cc1C(=O)O`, the Potency is 20.6 µM (active) and the cell number change was -14.5%.
For `O=C(CN1CCN(S(=O)(=O)c2ccccc2)CC1)Nc1ccc(Cl)c(Cl)c1`, the result was inactive and the cell number change was 16.9%.
As to `O=C(CCl)N1N=C(c2ccco2)CC1c1cccs1` (stereo not given), the Potency is 23.1 µM (active) and the cell number change was -16%.

These data come from PubChem BioAssay AID2685 (National Center for Advancing Translational Sciences (NCATS), 2010).
